Measured values: paper PMC7826789 (International Journal of Molecular Sciences, 2021)

Key:
Conditions in all cases: Compound Concentration (nM):1000
PIK3CA(C420R) = tested on: PIK3CA(C420R)
PIK3CA(E542K) = tested on: PIK3CA(E542K)
PIK3CA(E545A) = tested on: PIK3CA(E545A)
PIK3CA(E545K) = tested on: PIK3CA(E545K)
PIK3CA(H1047L) = tested on: PIK3CA(H1047L)
PIK3CA(H1047Y) = tested on: PIK3CA(H1047Y)
PIK3CA(I800L) = tested on: PIK3CA(I800L)
PIK3CA(M1043I) = tested on: PIK3CA(M1043I)
PIK3CA(Q546K) = tested on: PIK3CA(Q546K)
PIK3CA = tested on: PIK3CA
PIK3CB = tested on: PIK3CB
PIK3CD = tested on: PIK3CD
PIK3CG = tested on: PIK3CG
PIK4CB = tested on: T1, PIK4CB
T1 construct: gene PI4KB

PIKFYVE = tested on: PIKFYVE
PIM1 = tested on: PIM1
PIM2 = tested on: PIM2
PIM3 = tested on: PIM3
PIP5K1A = tested on: PIP5K1A
PIP5K1C = tested on: PIP5K1C
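Also: KINOMEscan scanMAX binding as percent activity remaining versus control; lower means stronger binding.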

SMILES | Percent Control (PIK3CA(C420R)) [%] | Percent Control (PIK3CA(E542K)) [%] | Percent Control (PIK3CA(E545A)) [%] | Percent Control (PIK3CA(E545K)) [%] | Percent Control (PIK3CA(H1047L)) [%] | Percent Control (PIK3CA(H1047Y)) [%] | Percent Control (PIK3CA(I800L)) [%] | Percent Control (PIK3CA(M1043I)) [%] | Percent Control (PIK3CA(Q546K)) [%] | Percent Control (PIK3CA) [%] | Percent Control (PIK3CB) [%] | Percent Control (PIK3CD) [%] | Percent Control (PIK3CG) [%] | Percent Control (PIK4CB) [%] | Percent Control (PIKFYVE) [%] | Percent Control (PIM1) [%] | Percent Control (PIM2) [%] | Percent Control (PIM3) [%] | Percent Control (PIP5K1A) [%] | Percent Control (PIP5K1C) [%]
COC(=O)Nc1nc2ccc(Oc3ccc(NC(=O)Nc4cc(C(F)(F)F)ccc4F)cc3)cc2s1.Cl [GW693917A] | 95 | 96 | 100 | 83 | 91 | 84 | 82 | 100 | 94 | 100 | 100 | 76 | 100 | 95 | 100 | 100 | 100 | 100 | 100 | 100
Cl.O=C(Nc1ccc(Oc2ccc3[nH]c(NC(=O)c4ccccc4)nc3c2)cc1)Nc1cc(C(F)(F)F)ccc1F [GW709042A] | 81 | 100 | 95 | 100 | 100 | 80 | 100 | 100 | 100 | 100 | 100 | 76 | 100 | 100 | 100 | 100 | 100 | 100 | 100 | 98
Cc1cc(O)cc(C)c1/C=C/c1cncc(C(N)=O)c1 [GW435821X] | 100 | 100 | 100 | 100 | 100 | 100 | 100 | 88 | 100 | 96 | 100 | 81 | 100 | 100 | 100 | 100 | 100 | 100 | 100 | 67
Cl.O=S1CCN(Cc2ccc(-c3ccc4ncnc(Nc5ccc(OCc6ccccc6)c(F)c5)c4c3)o2)CC1 [GW576924A] | 100 | 100 | 100 | 100 | 100 | 100 | 100 | 88 | 100 | 100 | 96 | 100 | 100 | 100 | 86 | 100 | 100 | 100 | 100 | 67
CC(C)COC(=O)c1ccc2c(c1)/C(=C/Nc1ccc(S(N)(=O)=O)cc1)C(=O)N2 [GW416981X] | 100 | 100 | 100 | 100 | 100 | 100 | 100 | 87 | 100 | 100 | 100 | 95 | 100 | 100 | 100 | 81 | 100 | 40 | 33 | 89
COc1ccc2[nH]c3c4[nH]c5ccc(OC)cc5c4c4c(c3c2c1)C(=O)NC4=O [GW296115X] | 90 | 92 | 100 | 84 | 74 | 89 | 93 | 95 | 91 | 91 | 88 | 64 | 87 | 100 | 0 | 46 | 0.5 | 2.6 | 100 | 81
Cl.O=C(Nc1ccc(Oc2ccc3[nH]c(NC(=O)c4ccco4)nc3c2)cc1)Nc1cc(C(F)(F)F)ccc1F [GW683134A] | 100 | 99 | 100 | 100 | 78 | 100 | 100 | 100 | 100 | 100 | 100 | 90 | 100 | 100 | 100 | 100 | 100 | 100 | 100 | 98
NS(=O)(=O)c1ccc(N/N=C2\C(=O)Nc3ccc(-c4cnco4)cc32)cc1 [GW276655] | 81 | 89 | 98 | 89 | 94 | 87 | 91 | 87 | 97 | 96 | 98 | 88 | 83 | 75 | 100 | 45 | 96 | 56 | 26 | 55
Cl.O=C(O[C@H]1CN[C@H](C#Cc2cc3ncnc(Nc4ccc5c(cnn5Cc5ccccc5)c4)c3s2)C1)N1CCOCC1 [GSK200398A] | 100 | 100 | 100 | 85 | 100 | 100 | 83 | 100 | 98 | 100 | 100 | 100 | 100 | 100 | 100 | 100 | 100 | 100 | 100 | 99
O=C1Nc2ccc(C(=O)c3ccco3)cc2C1=Cc1cc(Cl)c(O)c(Cl)c1 [GW406108X] | 76 | 76 | 83 | 72 | 41 | 79 | 34 | 93 | 77 | 91 | 100 | 79 | 47 | 0.8 | 88 | 32 | 61 | 9.9 | 88 | 43
Nc1ncnc2occ(-c3ccc(NC(=O)Nc4cc(C(F)(F)F)ccc4F)cc3)c12 [GW770249X] | 100 | 100 | 100 | 100 | 100 | 100 | 100 | 90 | 100 | 100 | 100 | 100 | 100 | 100 | 95 | 100 | 100 | 100 | 100 | 90
NS(=O)(=O)c1ccc(N/N=C2\C(=O)Nc3ccc(C(=O)NCc4ccncc4)cc32)cc1 [GW300657X] | 90 | 85 | 100 | 75 | 89 | 72 | 85 | 94 | 83 | 100 | 81 | 77 | 100 | 83 | 84 | 100 | 100 | 100 | 100 | 51
Cl.c1ccc(Cc2nc3ccc(Nc4ncnc5ccccc45)cc3[nH]2)cc1 [GR269666A] | 100 | 100 | 100 | 99 | 100 | 100 | 100 | 100 | 100 | 100 | 100 | 98 | 100 | 100 | 100 | 100 | 100 | 100 | 100 | 86
CN(C)c1cc2c(Nc3ccc4c(cnn4Cc4ccccc4)c3)ncnc2cn1 [GW282974X] | 83 | 90 | 95 | 67 | 88 | 70 | 76 | 97 | 85 | 89 | 89 | 70 | 96 | 100 | 100 | 91 | 93 | 90 | 100 | 100
COc1cc(/C=N/Nc2ncnc3[nH]ncc23)ccc1O [GW578748X] | 97 | 63 | 82 | 59 | 18 | 84 | 51 | 43 | 62 | 82 | 54 | 100 | 24 | 5 | 28 | 83 | 100 | 53 | 78 | 0
CC1=C(C(=O)Nc2ccc3[nH]ncc3c2)C(c2ccc(Cl)c(Cl)c2)CC(=O)N1 (stereo not shown) [GSK299115A] | 90 | 73 | 90 | 73 | 97 | 76 | 78 | 68 | 83 | 82 | 75 | 100 | 93 | 80 | 100 | 83 | 100 | 91 | 86 | 100
C/C(Nc1ccc(S(N)(=O)=O)cc1)=C1/C(=O)Nc2ccccc21 [GW335962X] | 95 | 100 | 100 | 100 | 100 | 85 | 100 | 100 | 100 | 100 | 100 | 95 | 100 | 100 | 100 | 91 | 95 | 89 | 96 | 84
COc1cccc(-c2c[nH]c3c(N/N=C/c4ccncc4)ncnc23)c1 [GW814408X] | 100 | 100 | 100 | 100 | 99 | 78 | 100 | 99 | 100 | 95 | 100 | 92 | 88 | 100 | 1.1 | 82 | 100 | 75 | 71 | 28
CN1CCN(C(=O)c2ccc(NC(=O)Nc3ccc(N(C)c4ccnc(Nc5ccc(CS(C)(=O)=O)cc5)n4)cc3)cc2)CC1.Cl [GW830263A] | 100 | 98 | 100 | 97 | 96 | 100 | 98 | 100 | 100 | 98 | 100 | 100 | 93 | 97 | 100 | 100 | 100 | 100 | 9.3 | 97
COc1ccc2cc(-c3c(-c4ccncc4)nc(-c4ccc(S(C)(=O)=O)cc4C)n3C)ccc2c1 [SB-633825] | 88 | 79 | 84 | 81 | 100 | 91 | 83 | 83 | 91 | 70 | 94 | 100 | 79 | 69 | 100 | 78 | 97 | 80 | 95 | 100
